Reference: PubChem BioAssay AID1645882 (National Center for Advancing Translational Sciences (NCATS), 2021)
Values joined by “and” are separate entries in the source; they are usually repeats but may differ in a detail not shown here. Equal entries are not always repeated. Hit rate of the full screen: of about 16,000 compounds, about 120 (0.75%) were called active. Not shown: some 4% with an inconclusive outcome. The call rests on the fitted dose curve; in most records, active means well fitted inhibition curve with a large enough effect; inconclusive means small, poorly fitted or top-dose-only effect; inactive means no such curve, though single readings can be large or run the other way. This excerpt belongs to a sample that is enriched for actives. Some structures have more than one record in an assay (separate samples or runs), and their calls can disagree.

Each compound was assayed against Rap guanine nucleotide exchange factor 3 (Homo sapiens) (UniProt O95398) (assay: Validation qHTS for antagonist of cAMP-regulated guanine nucleotide exchange factor 3 (EPAC1)). Conditions: EPAC1 Rap1B-BODIPY-GDP exchange, fluorescence; series mostly up to 150 µM; activity change, negative = inhibition: at the top concentration.
Sequence of Rap guanine nucleotide exchange factor 3 (Homo sapiens) (O95398 whole entry, looked up): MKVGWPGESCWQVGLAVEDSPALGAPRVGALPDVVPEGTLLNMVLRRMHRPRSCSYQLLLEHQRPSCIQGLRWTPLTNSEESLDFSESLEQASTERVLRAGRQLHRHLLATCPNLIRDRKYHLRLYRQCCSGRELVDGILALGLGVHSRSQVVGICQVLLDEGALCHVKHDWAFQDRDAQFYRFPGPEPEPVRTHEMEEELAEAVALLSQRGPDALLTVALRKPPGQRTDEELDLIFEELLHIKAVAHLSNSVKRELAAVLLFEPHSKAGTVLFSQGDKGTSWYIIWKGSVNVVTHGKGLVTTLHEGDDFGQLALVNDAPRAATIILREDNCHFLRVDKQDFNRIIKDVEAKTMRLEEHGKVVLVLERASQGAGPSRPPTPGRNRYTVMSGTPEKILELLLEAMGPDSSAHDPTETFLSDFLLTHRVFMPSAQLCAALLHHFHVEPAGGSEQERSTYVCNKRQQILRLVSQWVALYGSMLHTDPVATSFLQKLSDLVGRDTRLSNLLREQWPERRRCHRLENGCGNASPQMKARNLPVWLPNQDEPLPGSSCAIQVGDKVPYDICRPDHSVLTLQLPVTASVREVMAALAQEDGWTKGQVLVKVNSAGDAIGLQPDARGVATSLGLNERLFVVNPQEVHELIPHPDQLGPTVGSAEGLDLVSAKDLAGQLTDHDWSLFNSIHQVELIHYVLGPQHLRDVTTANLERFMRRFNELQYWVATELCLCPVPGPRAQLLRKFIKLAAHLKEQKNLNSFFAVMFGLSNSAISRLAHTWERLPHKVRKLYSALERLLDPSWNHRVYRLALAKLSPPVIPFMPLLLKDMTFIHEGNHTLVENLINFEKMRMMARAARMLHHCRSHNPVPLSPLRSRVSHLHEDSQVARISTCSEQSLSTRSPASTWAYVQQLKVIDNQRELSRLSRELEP
Description: Assay Provider (PI): Xiaodong Cheng Ph.D.
The University of Texas Medical Branch, […], TX
In multi-cellular eukaryotic organisms, the effects of cAMP are transduced by two ubiquitously-expressed intracellular cAMP receptors, the classic protein kinase A/cAMP-dependent protein kinase (PKA/cAPK) and the more recently discovered exchange protein directly activated by cAMP/cAMP-regulated guanine nucleotide exchange factor (EPAC/cAMP-GEF). Both PKA and EPAC are ubiquitously expressed in all tissues, and an increase in intracellular cAMP levels will lead to the activation of both PKA and EPAC. Therefore, careful dissections of the individual role and relative contribution of EPAC and PKA within the overall cAMP signaling in various model systems are critical for further elucidating the mechanism of cAMP signaling. To date no EPAC-specific antagonists and agonist, as well as isoform-specific agonists have been reported, and developing EPAC-specific pharmacological probes to determine the physiological functions that EPAC play in the overall cAMP-mediated signaling remains a major challenge within the research field. Furthermore, identified regulators of EPAC may lead to new mechanism-based therapeutic strategies specifically targeting the EPAC / cAMP-signaling components as EPAC has been implicated to play important roles in major human pathological conditions such as diabetes, heart disease, and cancer.
This qHTS will be used to screen the Molecular Libraries Small Molecule Repository (MLSMR) as a concentration-titration series using the NCGC unique quantitative screening (qHTS) platform to find activators for EPAC1. In addition, this assay will also be used as a counterscreen for the EPAC2 qHTS. This fluorescent based assay is developed and validated for EPAC1 that measures exchange using EPAC effector Rap1 complex with BODIPY-GDP, a GDP analog with a tethered fluorophores. Activators are identified by monitoring the change in fluorescence signal as the exchanged free BODIPY-GDP has a reduced fluorescence compared to Rap1-bound BODIPY-GDP. Increase in signal (activation) is the desired outcome for the EPAC1 agonist while no activity in this assay is desired for the EPAC2 agonist counterscreen.
[1] de Rooij, J., Zwartkruis, F. J., Verheijen, M. H., Cool, R. H., Nijman, S. M., Wittinghofer, A., and Bos, J.L. (1998) Nature 396, 474-477.
Briefly, three uL of reagents (100 nM EPAC1, 250 nM RAP1B-BODIPY-GDP, 50 uM GDP) were dispensed into a 1536-well Greiner black solid-bottom medium binding assay plate. Controls and test compounds (23 nL) were transferred to the plate via a Kalypsys pin tool equipped with a 1536-pin array. The plates were centrifuged at 1,000 rpm for 15 seconds followed by 5 minute incubation at room temperature. The assay plates were read at 5 minute intervals for 30 minutes in the ViewLux plate reader using 480nm excitation and 540nm emission filters. The results were normalized to the […] positive control ATA and DMSO.
Further: nearly all actives have a fitted effect of over 75% in size.
Potency means the concentration at half of the fitted maximal effect.

Potency, inactive:
S=C=Nc1ccc(N=C=S)cc1
Nc1ccc(/C=C/c2ccc(N)cc2S(=O)(=O)O)c(S(=O)(=O)O)c1
N#C/C(=C\c1ccc(O)c(O)c1)C(=O)NCc1ccccc1
O=C(Nc1ccc([N+](=O)[O-])cc1Cl)c1cc(Cl)ccc1O
COc1ccc(-n2c(=O)c(-c3ccc(F)cc3)nc3cnc(N4CCNCC4)nc32)cc1

Potency, inactive and 100 µM (active):
O=C(/C=C/c1ccc(O)c(O)c1)OC(Cc1ccc(O)c(O)c1)C(=O)O (stereo not given)

Potency, active:
O=c1c(O)cc(C2Oc3cc(O)cc(O)c3CC2O)cc2c(C3Oc4cc(O)cc(O)c4CC3O)cc(O)c(O)c12 (stereo not given) 39.8 µM
C=CC1=C(C)C2=CC3=NC(=C(CC(=O)[O-])C4=NC(=C(C)C4=C([O-])[O-])C=c4[n-]c(c(C)c4CC)=CC1=N2)C(CCC(=O)[O-])C3C.[Cu+2].[Na+].[Na+].[Na+] (stereo not given) 89.1 µM
Nc1ncnc2c1nc(Br)n2C1OC2COP(=O)(O)O[C@@H]2C1O (stereo not given in full) 0.708 µM
CC(=O)/C=C/c1ccc2c(c1)S(=O)(=O)N(C1CCCC1)[C@H]2CC(C)=O 56.2 µM

Activity change, negative = inhibition, inactive:
Cc1cccc2[nH]cc(/C=C3/C=Nc4ccccc43)c12 -26.7%
Nc1nc2c(nc(Br)n2C2OC3COP(=O)(O)O[C@@H]3C2O)c(=O)[nH]1 (stereo not given in full) 0% [at 75.8 µM]
O=c1c(-c2ccccc2)nc2cncnc2n1Cc1ccccc1 2.28%
COCc1c(C(=O)NC2CCCCC2)cnn1-c1nccc(-c2cc(C)sc2C)n1 -11.3%
Fc1ccc(N2CCN(Cc3ccc4c(c3)CN(Cc3cccn3-c3cccnc3)CCO4)CC2)cc1 -5.67%
O=C1C=CC2=C3c4cc(O)c(O)cc4C[C@]3(O)COC2=C1 -29.8%
O=C1c2c(O)cccc2[C@H]([C@@H]2O[C@H](CO)[C@@H](O)[C@H](O)[C@H]2O)c2cc(CO)cc(O)c21 4.72%
CCC1CN(CCNC(=O)c2cc(C(C)C)nn2C)Cc2cc(OC)ccc2O1 (stereo not given) 4.19%
COc1cccc(Cn2c(=O)c(-c3cc(F)cc(F)c3)nc3cncnc32)c1 0.958%
COc1ccc(-c2nc3cnc(N4CCN(C)CC4)nc3n(-c3ccc(OC)cc3)c2=O)cc1 19%
CC1O[C@@H](O[C@H]2C(Oc3cc(O)c4c(=O)cc(-c5ccc(O)cc5)oc4c3)OC(CO)C(O)C2O)C(O)C(O)C1O (stereo not given in full) 8.06%
COc1cc(O)c2c(=O)c(O)c(-c3ccc(O)c(O)c3)oc2c1 -14.1%
Cn1cccc1C(=O)N1CCC[C@@]2(CCN(c3cccc(-c4ccccc4)c3)C2)C1 1.7%
O=C(c1cnsn1)N1CCOc2ccc(CN3CCOCC3)cc2C1 8.76%
COc1ccc(C2OC3C(CO)OC(n4cnc5c(=O)[nH]c(N)nc54)C3O2)cc1 (stereo not given) 9.03%
